# Screening results: PubChem, National Center for Advancing Translational Sciences (NCATS)
# CCT chaperon mod – cytosolic chaperonin activity modulation. purified chaperonin ATPase assay, HTRF ADP detection, 30 min. activity change, % (test concentration not listed), hits read low. 360,000 compounds, 0.3% hits. AID 651819; in the data active = activity change below about -30%
#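 ATPase activity: ADP formed was measured by HTRF Transcreener (665/615 nm ratio) after 30 min at 37 deg C with 10 uM ATP. Compounds screened at one 76 uM concentration against 40 or 20 nM TRiC in Tris pH 7.4/KCl/MgCl2/DTT buffer.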
# Sfp PPTase inh – Sfp phosphopantetheinyl transferase inhibition | Biochemical Sfp PPTase activity, qHTS | AID 1490 | Potency, µM, for the others: largest response in the series, negative = inhibition, usual class: inhibitors | 310,000 compounds, 3.5% hits | Q9F4F7;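 also: the enzyme is Sfp with the accession as filed and its product quenches rhodamine fluorescence; potency is read from the fitted curve at half-maximal effect; 0% = enzyme reaction without inhibitor and -100% = no enzyme wells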
#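 Step 1, compound plus 15 nM Sfp-PPTase, 15 min, room temperature. Step 2, add rhodamine-CoA (5 uM) and BHQ-2-YbbR (12.5 uM). Step 3, read 525/598 nm fluorescence at 0 and 30 min.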
# VDR inhibitor – blocks the human vitamin D receptor; P11473; VDR-SRC2-3 peptide fluorescence polarization, 2 h; Potency, µM, for the others: max response, negative = inhibition, most hits filed as inhibitors; 400,000 compounds, 0.93% hits; AID 504847; also: potency is read from the fitted curve at half-maximal effect
#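 FP read-out; VDR + SRC2-3 coactivator peptide; 23 nl compound by pintool; 2 h RT incubation; reagents held at 4 deg C, protected from light.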
# PLK1 PBD inh – PLK1 (human) polo-box domain binding inhibition; Plk1 PBD binding of FITC phosphopeptide, fluorescence polarization; 360,000 compounds, 2.8% hits; P53350; Potency, µM, inactives show max response, negative = inhibition, usual class: inhibitors; also: potency is read from the fitted curve at half-maximal effect; series mostly up to about 57 µM; nearly all actives have a fitted effect of over 65% in size
# Target sequence (P53350 whole entry, looked up, the tested form may be a part): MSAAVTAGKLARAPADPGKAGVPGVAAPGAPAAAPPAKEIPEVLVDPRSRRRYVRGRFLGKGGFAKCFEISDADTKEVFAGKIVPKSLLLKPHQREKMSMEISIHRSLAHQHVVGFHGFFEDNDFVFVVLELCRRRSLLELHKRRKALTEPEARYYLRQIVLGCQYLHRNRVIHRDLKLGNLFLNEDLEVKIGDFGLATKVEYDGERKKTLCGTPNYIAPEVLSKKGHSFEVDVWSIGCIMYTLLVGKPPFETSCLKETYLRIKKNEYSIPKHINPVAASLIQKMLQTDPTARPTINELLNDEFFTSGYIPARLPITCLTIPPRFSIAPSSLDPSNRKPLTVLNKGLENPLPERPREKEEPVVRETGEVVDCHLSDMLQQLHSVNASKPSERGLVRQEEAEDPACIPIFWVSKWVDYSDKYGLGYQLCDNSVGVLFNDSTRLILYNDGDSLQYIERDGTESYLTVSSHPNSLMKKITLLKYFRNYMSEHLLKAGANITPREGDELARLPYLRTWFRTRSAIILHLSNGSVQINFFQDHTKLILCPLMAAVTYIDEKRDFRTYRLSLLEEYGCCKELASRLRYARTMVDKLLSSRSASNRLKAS
# G9a inh – inhibitors of human histone lysine methyltransferase G9a. Q96KQ7. Potency, µM (top dose mostly 102 µM), without a hit: at the top dose activity, negative = inhibition, hits mostly inhibitors. G9a H3K9 monomethylation, AlphaScreen, 2 h. AID 504332. 350,000 compounds, 8.8% hits; also: potency is read from the fitted curve at half-maximal effect; nearly all actives have a fitted effect of over 75% in size
#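 Methyltransferase reactions run at room temperature for 2 h (20 nM enzyme, 500 nM biotin-H3K9 peptide, 20 uM SAM) after a 15 min compound preincubation; product detected by AlphaScreen beads and anti-H3K9me1 antibody.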
# MmCpn inh – inhibitors of Methanococcus maripaludis chaperonin TRiC (MmCpn); Potency, µM (series often up to 76.9 µM), for the others: at the top dose activity, negative = inhibition, actives largely listed as inhibitors; purified Mm-Cpn ATPase, ADP Transcreener TR-FRET; 330,000 compounds, 0.031% hits; AID 504842; also: potency is read from the fitted curve at half-maximal effect; nearly all actives have a fitted effect of over 80% in size
#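 Purified archaeal chaperonin (25 nM final) was preincubated with compound for 10 min at 37°C, then ATP (10 uM final) was added for 30 min at 37°C in Tris pH 7.4/KCl/MgCl2/DTT buffer. ADP was quantified by HTRF Transcreener TR-FRET.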
# Starred values were filed as active, the others as inactive; ? = inconclusive; nt = no result given; [ ] = dose if it differs, or a comment. Sampled rows, rich in hits. Any-hit rate of the full collection: about 10%. Unless noted, calls follow the shape of the dose curve; as a rule, active = well fitted curve in the direction sought with a large enough effect; inconclusive = small, poorly fitted or top-dose-only effect, or another doubt; inactive = no such curve, though single readings can be large; an effect the other way counts as inactive or inconclusive. Unless noted, % is scaled to controls: 0 for no effect and ±100 for the full control effect.
SMILES,CCT chaperon mod,Sfp PPTase inh,VDR inhibitor,PLK1 PBD inh,G9a inh,MmCpn inh
CCOC(=O)N1CCN(C(=O)c2cn(CC)c3cc(N4CCN(C)CC4)c(F)cc3c2=O)CC1,nt,0%,nt,nt,14µM*,-2%
CCn1c(=O)c2cc(C(=O)NCCc3cccc(C)c3)sc2c2ccccc21,nt,nt,-12%,nt,0%[59 µM],nt
N#Cc1c(-c2ccccc2)nc(SCC(=O)N(c2ccccc2)c2ccccc2)[nH]c1=O,0,-5%,-23%,?,?,-11%
OC(CNCc1ccccc1)COc1ccccc1 (configuration not stated),-3,nt,-2%,2%,7%[2.33 µM],2%
O=c1n(Cc2ccc(F)cc2Cl)c2ccccc2c2nc(-c3ccccc3)nn12,nt,nt,7%,nt,8%[59 µM],nt
O=C(CCNS(=O)(=O)c1cccc2nsnc12)Nc1ccc(F)cc1,nt,nt,-8%,nt,-5%[59 µM],nt
COc1ccc2oc(-c3ccc(C)c(NC(=O)c4ccc(-c5ccccc5[N+](=O)[O-])o4)c3)nc2c1,nt,nt,-13%,nt,-22%[59 µM],nt
Cc1cc(C)n2nc(CNS(=O)(=O)c3ccccc3)nc2n1,nt,nt,1%,nt,-4%[59 µM],nt
CCCCCCCCCCCCCCCCN,nt,14%,1%,nt,-4%[12.7 µM],nt
CCOc1ccc(NCC(=O)Nc2ccc(Cl)cc2C)cc1,-1,7%,-17%,-18%,8.9µM*,1%
N#C/C(=C/c1ccccc1)C(=O)NCc1ccccc1,1,11%,-18%,-10%,-8%[59 µM],3%
Cn1c(=O)c(C(=O)COC(=O)c2cc(-c3ccccc3)nc3ccccc23)c(N)n(Cc2ccccc2)c1=O,nt,15%,nt,nt,79µM*,-6%
COc1ccc(N2CCN(CCCNC(=O)C3CCCN(S(=O)(=O)c4c(C)n[nH]c4C)C3)CC2)cc1 (configuration not stated),1,15%,8%,-2%,?,0%
CC(C(=O)Nc1ccc(C(N)=O)cc1)N1C(=O)c2ccccc2S1(=O)=O (configuration not stated),-1,nt,-11%,-4%,-21%,-2%
CCn1c(=O)c([N+](=O)[O-])c(N2CCN(Cc3ccc4c(c3)OCO4)CC2)c2ccccc21,1,8%,-29%,-12%,32µM*,0%
CC(=O)O[C@@H]1C(=O)[C@@]2(C)[C@H](O)C[C@H]3OC[C@]3(OC(C)=O)[C@@H]2[C@H](OC(=O)c2ccccc2)[C@@]2(O)C[C@H](OC(=O)[C@@H](O)[C@@H](NC(=O)c3ccccc3)c3ccccc3)C(C)=C1C2(C)C (stereo in doubt),nt,?,4%,nt,16%[21.5 µM],nt
O=C(C1=C(Nc2ccccc2)c2ccccc2S(=O)(=O)N1)c1ccccc1,-6,89µM*,-4%,-6%,25µM*,-1%
Cn1cnc([N+](=O)[O-])c1S(=O)(=O)Oc1ccccc1,-1,nt,25µM*,?,nt,nt
COc1ccc(C(=O)NCCSc2c[nH]c3ccccc23)cc1OC,nt,nt,-3%,nt,-39%[59 µM],nt
COC(=O)c1c(NC(=O)C2CC2)sc2c1CCN(C(C)=O)C2,-1,14µM*,-13%,-7%,45µM*,-5%
C[C@@H](N)CCCP(=O)(O)O,nt,-18%,?,nt,?,nt
C=C(C)Cn1c(=O)c2c(nc3n2CCN3c2cc(C)cc(C)c2)n(C)c1=O,nt,nt,3%,nt,-30%[59 µM],nt
CCn1cc(C(=O)O)c(=O)c2cc(F)c(N3CCN(C(=S)Nc4ccccc4OC)CC3)cc21,0,18%,-9%,-13%,22%,0%
CCOC(=O)c1c(CSc2ccccc2)n(C)c2ccc(O)cc12,3,-19%,-12%,-11%,35µM*,2%
Cn1c(=O)c(C(=O)COC(=O)c2cc(-c3ccco3)nc3ccccc23)c(N)n(CC2CC2)c1=O,nt,22µM*,nt,nt,6.3µM*,-5%
SMILES,CCT chaperon mod,Sfp PPTase inh,VDR inhibitor,PLK1 PBD inh,G9a inh,MmCpn inh
O=C(Oc1cccnc1)c1ccc([N+](=O)[O-])cc1,-1,-4%,3%,?,10µM*,0%
Cc1cccc(CN2C(=O)/C(=C\c3ccc(C(=O)NCCN4CCOCC4)cc3)Sc3ccccc32)c1,-3,?,-6%,-15%,nt,-1%
Cc1nc2c3cccnc3nn2c(C)c1CCC(=O)NCc1ccccc1,nt,nt,-7%,nt,-24%[59 µM],nt
C=CCC(CC=C)(CNC(=O)C(=O)Nc1ccc(C(=O)OCC)cc1)c1ccccc1,nt,nt,-10%,nt,9%[59 µM],nt
O=C(Cn1nc2ccccc2n1)N/N=C/c1cc(Cl)cc([N+](=O)[O-])c1O,0,25%,9%,-22%,40µM*,-1%
CCOC(=O)c1[nH]c(C)c(/C(O)=C2\C(=O)C(=O)N(CCCn3ccnc3)C2c2ccncc2)c1C (configuration not stated),0,11%,-3%,-6%,50µM*,0%
COc1ccc(OCc2ccc(-c3nc(C#N)c(N4CCN(c5cccc(Cl)c5)CC4)o3)o2)cc1,nt,nt,11%,nt,-28%[59 µM],nt
CCOC(=O)c1sc(NC(=O)C2=COCCO2)c(C#N)c1C,4,nt,?,27µM*,-4%[2.33 µM],0%
Cn1c(Cc2ccccc2)n[nH]c1=S,-3,-9%,-12%,-2%,10µM*,?
CN1CCN(C2=C(Cl)C(=O)N(c3ccc(Cl)cc3)C2=O)CC1,0,-13%,-2%,-26%,5µM*,-16%
COc1cc(/C=C2\SC(=S)N(NC(=O)c3ccncc3)C2=O)ccc1O,0,5%,0%,39%,45µM*,-4%
CN1CCc2cc3c(c4c2[C@H]1[C@H](O)c1ccccc1-4)OCO3,-1,-5%,6%,-22%,50µM*,-2%
C=CC1=C(C)C2=NC1=CC1=NC(=CC3=NC(=CC4=NC(=C2)C(C)=C4CCC(=O)O)C(CCC(=O)O)=C3C)C(C=C)=C1C.[Zn],nt,4.5µM*,?,nt,nt,nt
O=C1CC(Sc2ncccc2C(=O)O)C(=O)N1 (configuration not stated),1,0%,-1%,0%,?,-7%
CCOC(=O)c1ccc2ncc(C(=O)OCC)c(Nc3ccc(N4CCOCC4)cc3)c2c1,2,50µM*,-2%,4%,?,1%
COc1ccc(NS(=O)(=O)c2ccc3[nH]c4c(c3c2)CCCC4)c(OC)c1,nt,nt,19%,nt,10µM*,nt
C=CCN1C(=O)c2ccc(C(=O)OCC(=O)Nc3ccc(S(N)(=O)=O)cc3)cc2C1=O,0,nt,8%,-5%,50µM*,2%
Cc1ccc(-c2csc(NCCn3c(-c4ccncc4)nc4ccccc43)n2)cc1,0,-9%,6%,0%,20µM*,1%
CCOc1ccc(NC(=O)c2oc3ccccc3c2NC(=O)Cc2cccs2)cc1,nt,nt,-18%,nt,-1%[59 µM],nt
